From PubChem BioAssay (NCI)
The panel holds about 83,000 compounds, 20% with a hit somewhere; the sample as a whole holds those more often.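 Step 1: grow cells in 96-well plates. Step 2: add test compound at a single concentration. Step 3: incubate 48 h. Step 4: record percent growth.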 Calls of active or inactive are those of the source. The calls were made as follows: active = growth percent below 10; inactive = the rest.

The molecules below were run on OVCAR-5 ovarian (assay: NCI-60 one-dose screen, 48 h (100 = growth as untreated, 0 = no growth, -100 = all killed)). Conditions: 10 µM unless noted.

Q: Which growth does the source give for `CCN(CC)C(=O)O/N=C(/C)c1ccccc1` here?
A: The growth was 103% (inactive).

Q: How did the growth turn out when `C=C1C(=O)O[C@H]2[C@H]1CC/C(COC(=O)NCc1ccc(Cn3c(=O)sn(CCCl)c3=O)cc1)=C\CC[C@@]1(C)O[C@@H]21` was run?
A: The growth was 109% (inactive).

Q: `COc1ccc2c(c1)sc1nc(-c3ccccc3)c(-c3cccc4ccccc34)n12` was tested. Which growth did it give?
A: Its growth is 44.7% (inactive).

Q: How did the growth turn out when `c1ccc(-c2nnn(-c3ccccc3)n2)cc1` was run?
A: Its growth is 105% (inactive).

Q: Which growth does the source give for `CC(C)N(C(=S)SSC(=S)N(C(C)C)C(C)C)C(C)C` here?
A: Its growth is 107% (inactive).

Q: With `Cc1ccc2c(C)c3c(ccc4ccccc43)c[n+]2c1` as the molecule, how does the growth read?
A: Its growth is 90.3% (inactive).

Q: `O=C(N/N=C/c1ccc([N+](=O)[O-])cc1)c1ccccc1Nc1ccnc(C(F)(F)F)c1` was tested. Which growth did it give?
A: The growth was 75.7% (inactive).

Q: `CC(C)CC1NC(=O)C(CC(C)C)N(CO)C1=O` (stereo not drawn) was tested. Which growth did it give?
A: The growth was 106% (inactive).

Q: Which growth does the source give for `Cc1ccccc1C1CC(=O)c2ccccc2C1C` (stereo not drawn) here?
A: Its growth is 97.2% (inactive).

Q: How did the growth turn out when `O=C1/C(=C/N2N=C(c3ccc(Cl)cc3)CC2c2ccccc2O)SC(=S)N1c1cccc(C(F)(F)F)c1` (stereo not drawn) was run?
A: The growth was 82.3% (inactive).

Q: `CN(C)CC(=O)c1ccc2cc(Br)c3ccccc3c2c1` was tested. Which growth did it give?
A: Its growth is 83.7% (inactive).

Q: Which growth does the source give for `CCN(C(=O)CCl)C(C)(C)C(SSSC(c1ccc(Cl)cc1)C(C)(C)N(CC)C(=O)CCl)c1ccc(Cl)cc1` (stereo not drawn) here?
A: The growth was 107% (inactive).

Q: With `COc1ccc(NC(=O)Cn2c(=O)sc3c(-c4ccc(Cl)cc4)cc(-c4ccc(Cl)cc4)nc32)cc1` as the molecule, how does the growth read?
A: Its growth is 111% (inactive).

Q: For `COc1cccc(/C=N\Nc2ccc([N+](=O)[O-])cn2)c1O`, which growth is on record?
A: Its growth is 104% (inactive).

Q: How did the growth turn out when `CCN(CC)CC(=O)Nc1c(C)cc(C(=O)NN)cc1C` was run?
A: Its growth is 103% (inactive).

Q: `CCCC(CCC)(C(N)=O)C(=O)O` was tested. Which growth did it give?
A: Its growth is 99.6% (inactive).

Q: Which growth does the source give for `COc1cnc2c(c1)C(=O)c1c-2n(CCCNC(C)C)c(=O)c2cc(Cl)ccc12` here?
A: Its growth is -56.1% (active).

Q: With `Cc1nn(-c2cccc(Cl)c2)c(C)c1N=Nc1ccc(Br)cc1` as the molecule, how does the growth read?
A: Its growth is 94.1% (inactive).

Q: How did the growth turn out when `CCCCCCCCCCCCNC(=O)N[C@H](C(=O)N[C@H]1/C=C/OCCNC(=O)/C=C/[C@H](C(C)C)NC1=O)C(C)C` was run?
A: Its growth is 36.1% (inactive).

Q: For `Cc1ccc(C(CN(C)C)C(=O)c2ccccc2)cc1` (stereo not drawn), which growth is on record?
A: Its growth is 65.9% (inactive).

Q: `CCCCCCCCCCCCCCCCCC(=O)[O][Sn]([CH2]CCC)([CH2]CCC)[CH2]CCC` was tested. Which growth did it give?
A: The growth was -71.1% (active).

Q: How did the growth turn out when `Cc1c2c(cc3c1[nH]c1ccccc13)C=NCC2` was run?
A: Its growth is 98.3% (inactive).

Q: For `COc1ccc(C(=O)C(CN(C)C)c2ccc(OC)cc2)cc1` (stereo not drawn), which growth is on record?
A: Its growth is 94.8% (inactive).

Q: Which growth does the source give for `CC(=O)O[C@H]1CC[C@]2(C)[C@H]3CC=C4[C@@H]5CC(C)(C)CC[C@]5(C(=O)OCC(COC(=O)C(Cl)Cl)(COC(=O)C(Cl)Cl)NC(=O)C(Cl)Cl)CC[C@@]4(C)[C@]3(C)CC[C@H]2C1(C)C` here?
A: Its growth is 86.1% (inactive).

Q: How did the growth turn out when `COc1ccc2c(c1)C1=NN(C(=O)CO)[C@H](c3ccc(OC(F)(F)F)cc3)[C@@H]1CC2` was run?
A: The growth was 108% (inactive).

Q: Which growth does the source give for `COc1ccc(Cl)cc1Nc1nc(C(F)(F)F)ccc1C(=O)NN` here?
A: Its growth is 40.6% (inactive).

Q: For `CC(C)c1cccc(C#N)c1`, which growth is on record?
A: Its growth is 112% (inactive).

Q: Which growth does the source give for `COc1ccc2nc3ccccc3c(NCc3ccc(C)cc3)c2c1` here?
A: The growth was 34% (inactive).

Q: For `CS(=O)(=O)c1ccc(C(=O)N/N=C/c2ccccc2Cl)cc1`, which growth is on record?
A: The growth was 109% (inactive).

Q: For `CC(C)(C)c1ccc(C(=O)Nc2sc3cc(O)ccc3c2C(N)=O)cc1`, which growth is on record?
A: The growth was 99.3% (inactive).

Q: Which growth does the source give for `COc1cc(/C=C\c2cc(/C=C\c3ccc(O)c(OC)c3)n(C(=O)Nc3ccc(C(F)(F)F)cc3)n2)ccc1O` here?
A: The growth was 115% (inactive).

Q: For `CCOC(=O)c1cc(N)nc2ccccc12`, which growth is on record?
A: Its growth is 109% (inactive).

Q: For `CCSCC1CC(O)(c2ccccc2)C(c2ccccc2)C(c2ccc(F)cc2)O1` (stereo not drawn), which growth is on record?
A: The growth was -2.48% (active).

Q: `CN1C2CCC1/C(=C\c1ccc(Cl)cc1)C(=O)/C2=C/c1ccc(Cl)cc1` was tested. Which growth did it give?
A: Its growth is 102% (inactive).

Q: `CCOC(=O)C1=C(C)NC(=S)NC1c1ccccc1` (stereo not drawn) was tested. Which growth did it give?
A: The growth was 101% (inactive).

Q: `C=C1C(=O)O[C@H]2[C@H]1CC/C(COC(=O)N[C@@H](Cc1c[nH]c3ccccc13)C(=O)OC)=C\CC[C@@]1(C)O[C@@H]21` was tested. Which growth did it give?
A: Its growth is 66% (inactive).

Q: How did the growth turn out when `Cc1nc(N)nc2c1CCC(Nc1ccccc1)S2` (stereo not drawn) was run?
A: Its growth is 100% (inactive).

Q: `COc1cc(OC)c2sc(-c3ccc(-n4cncc4-c4ccc(OC)c(N)c4)cc3)nc2c1` was tested. Which growth did it give?
A: Its growth is 101% (inactive).

Q: With `COc1cc(OC)cc(-c2ccc(-c3ccc(C(=N)N)s3)s2)c1` as the molecule, how does the growth read?
A: The growth was -81% (active).

Each molecule was assayed on OVCAR-4 ovarian in the same assay as above. Conditions: 10 µM unless noted.

Q: For `CCN(CC)C(=O)O/N=C(/C)c1ccccc1`, which growth is on record?
A: The growth was 80.7% (inactive).

Q: How did the growth turn out when `C=C1C(=O)O[C@H]2[C@H]1CC/C(COC(=O)NCc1ccc(Cn3c(=O)sn(CCCl)c3=O)cc1)=C\CC[C@@]1(C)O[C@@H]21` was run?
A: Its growth is 60.6% (inactive).

Q: `COc1ccc2c(c1)sc1nc(-c3ccccc3)c(-c3cccc4ccccc34)n12` was tested. Which growth did it give?
A: Its growth is 65% (inactive).

Q: How did the growth turn out when `c1ccc(-c2nnn(-c3ccccc3)n2)cc1` was run?
A: Its growth is 106% (inactive).

Q: With `CC(C)N(C(=S)SSC(=S)N(C(C)C)C(C)C)C(C)C` as the molecule, how does the growth read?
A: The growth was 78.7% (inactive).

Q: Which growth does the source give for `Cc1ccc2c(C)c3c(ccc4ccccc43)c[n+]2c1` here?
A: The growth was 56.3% (inactive).

Q: `O=C(N/N=C/c1ccc([N+](=O)[O-])cc1)c1ccccc1Nc1ccnc(C(F)(F)F)c1` was tested. Which growth did it give?
A: The growth was 61.1% (inactive).

Q: For `CC(C)CC1NC(=O)C(CC(C)C)N(CO)C1=O` (stereo not drawn), which growth is on record?
A: The growth was 113% (inactive).

Q: Which growth does the source give for `Cc1ccccc1C1CC(=O)c2ccccc2C1C` (stereo not drawn) here?
A: Its growth is 101% (inactive).

Q: How did the growth turn out when `O=C1/C(=C/N2N=C(c3ccc(Cl)cc3)CC2c2ccccc2O)SC(=S)N1c1cccc(C(F)(F)F)c1` (stereo not drawn) was run?
A: The growth was 37% (inactive).

Q: How did the growth turn out when `CN(C)CC(=O)c1ccc2cc(Br)c3ccccc3c2c1` was run?
A: The growth was 72.2% (inactive).

Q: With `CCN(C(=O)CCl)C(C)(C)C(SSSC(c1ccc(Cl)cc1)C(C)(C)N(CC)C(=O)CCl)c1ccc(Cl)cc1` (stereo not drawn) as the molecule, how does the growth read?
A: Its growth is 49.3% (inactive).

Q: With `COc1ccc(NC(=O)Cn2c(=O)sc3c(-c4ccc(Cl)cc4)cc(-c4ccc(Cl)cc4)nc32)cc1` as the molecule, how does the growth read?
A: Its growth is 98.3% (inactive).

Q: For `COc1cccc(/C=N\Nc2ccc([N+](=O)[O-])cn2)c1O`, which growth is on record?
A: The growth was 29.5% (inactive).

Q: With `CCN(CC)CC(=O)Nc1c(C)cc(C(=O)NN)cc1C` as the molecule, how does the growth read?
A: Its growth is 99.4% (inactive).

Q: Which growth does the source give for `CCCC(CCC)(C(N)=O)C(=O)O` here?
A: Its growth is 101% (inactive).

Q: `COc1cnc2c(c1)C(=O)c1c-2n(CCCNC(C)C)c(=O)c2cc(Cl)ccc12` was tested. Which growth did it give?
A: Its growth is -77% (active).

Q: `Cc1nn(-c2cccc(Cl)c2)c(C)c1N=Nc1ccc(Br)cc1` was tested. Which growth did it give?
A: The growth was 94.5% (inactive).

Q: For `CCCCCCCCCCCCNC(=O)N[C@H](C(=O)N[C@H]1/C=C/OCCNC(=O)/C=C/[C@H](C(C)C)NC1=O)C(C)C`, which growth is on record?
A: Its growth is 50.8% (inactive).

Q: `Cc1ccc(C(CN(C)C)C(=O)c2ccccc2)cc1` (stereo not drawn) was tested. Which growth did it give?
A: Its growth is 33.2% (inactive).

Q: For `CCCCCCCCCCCCCCCCCC(=O)[O][Sn]([CH2]CCC)([CH2]CCC)[CH2]CCC`, which growth is on record?
A: Its growth is -98% (active).

Q: With `Cc1c2c(cc3c1[nH]c1ccccc13)C=NCC2` as the molecule, how does the growth read?
A: Its growth is 94% (inactive).

Q: Which growth does the source give for `COc1ccc(C(=O)C(CN(C)C)c2ccc(OC)cc2)cc1` (stereo not drawn) here?
A: Its growth is 73.1% (inactive).

Q: For `CC(=O)O[C@H]1CC[C@]2(C)[C@H]3CC=C4[C@@H]5CC(C)(C)CC[C@]5(C(=O)OCC(COC(=O)C(Cl)Cl)(COC(=O)C(Cl)Cl)NC(=O)C(Cl)Cl)CC[C@@]4(C)[C@]3(C)CC[C@H]2C1(C)C`, which growth is on record?
A: Its growth is 67.6% (inactive).

Q: How did the growth turn out when `COc1ccc2c(c1)C1=NN(C(=O)CO)[C@H](c3ccc(OC(F)(F)F)cc3)[C@@H]1CC2` was run?
A: The growth was 89.5% (inactive).

Q: For `COc1ccc(Cl)cc1Nc1nc(C(F)(F)F)ccc1C(=O)NN`, which growth is on record?
A: Its growth is -4.08% (active).

Q: Which growth does the source give for `CC(C)c1cccc(C#N)c1` here?
A: The growth was 101% (inactive).

Q: Which growth does the source give for `COc1ccc2nc3ccccc3c(NCc3ccc(C)cc3)c2c1` here?
A: The growth was 18.5% (inactive).

Q: `CS(=O)(=O)c1ccc(C(=O)N/N=C/c2ccccc2Cl)cc1` was tested. Which growth did it give?
A: The growth was 95.9% (inactive).

Q: For `CC(C)(C)c1ccc(C(=O)Nc2sc3cc(O)ccc3c2C(N)=O)cc1`, which growth is on record?
A: The growth was 72.1% (inactive).

Q: For `COc1cc(/C=C\c2cc(/C=C\c3ccc(O)c(OC)c3)n(C(=O)Nc3ccc(C(F)(F)F)cc3)n2)ccc1O`, which growth is on record?
A: Its growth is 76.7% (inactive).

Q: For `CCOC(=O)c1cc(N)nc2ccccc12`, which growth is on record?
A: The growth was 109% (inactive).

Q: With `CCSCC1CC(O)(c2ccccc2)C(c2ccccc2)C(c2ccc(F)cc2)O1` (stereo not drawn) as the molecule, how does the growth read?
A: Its growth is -9.01% (active).

Q: `CN1C2CCC1/C(=C\c1ccc(Cl)cc1)C(=O)/C2=C/c1ccc(Cl)cc1` was tested. Which growth did it give?
A: The growth was 63.5% (inactive).

Q: `CCOC(=O)C1=C(C)NC(=S)NC1c1ccccc1` (stereo not drawn) was tested. Which growth did it give?
A: Its growth is 98.5% (inactive).

Q: For `C=C1C(=O)O[C@H]2[C@H]1CC/C(COC(=O)N[C@@H](Cc1c[nH]c3ccccc13)C(=O)OC)=C\CC[C@@]1(C)O[C@@H]21`, which growth is on record?
A: Its growth is 72.2% (inactive).

Q: `Cc1nc(N)nc2c1CCC(Nc1ccccc1)S2` (stereo not drawn) was tested. Which growth did it give?
A: Its growth is 114% (inactive).

Q: How did the growth turn out when `COc1cc(OC)c2sc(-c3ccc(-n4cncc4-c4ccc(OC)c(N)c4)cc3)nc2c1` was run?
A: Its growth is 78% (inactive).

Q: With `COc1cc(OC)cc(-c2ccc(-c3ccc(C(=N)N)s3)s2)c1` as the molecule, how does the growth read?
A: Its growth is -54.2% (active).
